Inhibition data for 14 molecules are collected here from ChEMBL document CHEMBL4513137, “CO-ADD screening of University of Manchester (UK) compounds”.

Molecules are shown by their SMILES. Results with a measured potency or affinity are listed apart.

In one test the test system is Staphylococcus aureus. To be noted: Concentration 32 ug.mL-1; ASSAY_TEST Inhibition of Bacterial Growth; detection method Absorption (OD600); MEDIA CAMHB; plate type 384well; NBS; CORNING #3640; time 18 hr.
The subject of a further test is Escherichia coli. The settings on record: Concentration 32 ug.mL-1; ASSAY_TEST Inhibition of Bacterial Growth; detection method Absorption (OD600); MEDIA CAMHB; plate type 384well; NBS; CORNING #3640; time 18 hr.

For the molecule `O=[N+]([O-])c1ccc(-c2ccccc2Nc2ccccc2)c(Cl)c1`, the Inhibition with Staphylococcus aureus is recorded as 13.69%; in the test on Escherichia coli, -8.34%.
The matching figures for `c1ccc(Nc2ccccc2-c2ncccn2)cc1`: 6.34% and 1.3%.
On to `COc1cccc(Nc2ccccc2)c1-c1c(Cl)cc(Br)cc1Cl`, for which the Inhibition came out at 19.63% in the test on Staphylococcus aureus and 4.62% in the test on Escherichia coli.
For `N#Cc1ccc(-c2ccccc2Nc2ccccc2)cc1`, the results for the Inhibition in the test with Staphylococcus aureus and in the test with Escherichia coli were 12.74% and -6.88%, respectively.
The like results for `CC(=O)c1ccc(-c2ccccc2Nc2ccccc2)cc1` were, in that order, 12.03% and 6.5%.
Take `O=[N+]([O-])c1ccc(-c2c(Nc3ccccc3)ccc3ccccc23)cc1`: the Inhibition is reported as 8.24% in the test on Staphylococcus aureus and -0.39% with Escherichia coli.
Take `O=[N+]([O-])c1ccc(-c2ccccc2Nc2ccccc2Br)cc1`: the Inhibition in the test on Staphylococcus aureus is listed as 15.02%; in the test on Escherichia coli it was -1.08%.
In the case of `Cc1cc([N+](=O)[O-])ccc1-c1ccccc1N(C)c1ccccc1`, the Inhibition in the test on Staphylococcus aureus is given as -10.68%; in the test on Escherichia coli, 0.54%.
For the molecule `O=[N+]([O-])c1ccc2c3ccccc3n(-c3ccccc3)c2c1`, the Inhibition is listed as 11.65% in the test with Staphylococcus aureus and -9.21% in the test with Escherichia coli.
For the molecule `CC[C@@H](Nc1ccccc1-c1c(Cl)cc(Br)cc1Cl)c1ccccc1`, the Inhibition with Staphylococcus aureus is recorded as 29.88%; with Escherichia coli, 4.43%.
The matching figures for `O=[N+]([O-])c1ccc(-c2c(Nc3ccccc3)cccc2-c2ccccc2)cc1`: 23.01% and -0.69%.
On to `O=[N+]([O-])c1ccc(-c2ccccc2Nc2ccccc2)cc1F`, for which the Inhibition is 18.96% in the test with Staphylococcus aureus and 3.69% in the test with Escherichia coli.
The matching figures for `COc1cc([N+](=O)[O-])ccc1-c1c(Nc2ccccc2)cccc1OC`: 27.31% and 7.58%.
As for `COc1cccc(N(C)c2cccc(OC)c2-c2ccc([N+](=O)[O-])cc2C)c1`, the Inhibition in the test with Staphylococcus aureus turned out to be 23.07%; in the test on Escherichia coli, 1.91%.
